{"source": "PubChem BioAssay AID1942", "about": "(Johns Hopkins Ion Channel Center, 2009)", "note": "Out of some 2,400 compounds screened, about 580 (24%) were called active.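 The calls were made as follows: active = activity change at or above the mean plus 3 SD of buffer wells without dofetilide, per plate; inactive = the rest.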 Only a sample is shown.", "data": [{"target": "Potassium voltage-gated channel subfamily KQT member 2 (Rattus norvegicus) (UniProt O88943)", "sequence (O88943 whole entry, looked up)": "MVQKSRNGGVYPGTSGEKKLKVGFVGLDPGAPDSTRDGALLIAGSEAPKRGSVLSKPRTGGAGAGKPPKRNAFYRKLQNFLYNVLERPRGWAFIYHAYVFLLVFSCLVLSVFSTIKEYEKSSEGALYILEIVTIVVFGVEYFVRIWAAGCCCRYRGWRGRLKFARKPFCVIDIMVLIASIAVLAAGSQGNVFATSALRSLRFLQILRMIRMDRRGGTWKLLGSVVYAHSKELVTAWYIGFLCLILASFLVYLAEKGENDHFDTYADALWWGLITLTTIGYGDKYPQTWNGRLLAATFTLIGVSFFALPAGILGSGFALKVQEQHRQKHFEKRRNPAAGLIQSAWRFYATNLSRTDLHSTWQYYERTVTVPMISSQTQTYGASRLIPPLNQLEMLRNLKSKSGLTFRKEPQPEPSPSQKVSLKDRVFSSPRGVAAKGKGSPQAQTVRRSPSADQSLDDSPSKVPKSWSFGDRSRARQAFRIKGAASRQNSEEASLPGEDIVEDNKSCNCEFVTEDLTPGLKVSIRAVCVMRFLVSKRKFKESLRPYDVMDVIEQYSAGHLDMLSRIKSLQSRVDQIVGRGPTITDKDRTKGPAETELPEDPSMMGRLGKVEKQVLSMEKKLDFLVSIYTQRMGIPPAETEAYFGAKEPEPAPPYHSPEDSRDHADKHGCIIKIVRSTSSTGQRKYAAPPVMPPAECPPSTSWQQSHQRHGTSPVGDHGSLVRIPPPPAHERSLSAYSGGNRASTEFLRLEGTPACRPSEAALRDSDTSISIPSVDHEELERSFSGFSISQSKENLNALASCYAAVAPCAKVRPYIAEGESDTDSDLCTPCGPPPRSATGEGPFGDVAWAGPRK", "assay": "rat KCNQ2 channel activation by compounds alone, confirmation, counter-screen for hERG block protector project, cell-based, CHO, FluxOR thallium flux (AID 1942);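 also: normalized value minus buffer-control mean plus three SD of buffer wells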", "conditions": "CHO-KCNQ2 cells, FluxOR thallium flux fluorescence; at 10 µM; active compounds read high", "values": [{"smiles": "N#Cc1c(-c2ccc(Cl)cc2)cc(-c2cccs2)nc1SCC(=O)O", "activity change, less the hit threshold": "-24.7% (inactive)"}, {"smiles": "COc1ccc(OC)c(NC(=O)C(=O)NNC(=O)C23CC4CC(CC(C4)C2)C3)c1", "activity change, less the hit threshold": "96.2% (active)"}, {"smiles": "Oc1ccc(N=Nc2ccc3c(c2)OCCO3)c2ncccc12", "activity change, less the hit threshold": "-11.2% (inactive)"}, {"smiles": "CCOC(=O)C(=CNc1ccc(N2CCOCC2)cc1)C(=O)OCC", "activity change, less the hit threshold": "0.3% (active)"}, {"smiles": "CCc1ccc(NC(=O)C(=O)NNC(=O)c2cccs2)cc1", "activity change, less the hit threshold": "67.5% (active)"}, {"smiles": "O=C(OCc1ccccc1)/C(=C/c1cccc([N+](=O)[O-])c1)NC(=O)c1ccco1", "activity change, less the hit threshold": "-19.1% (inactive)"}, {"smiles": "CCCC(=O)n1nc(-c2ccccc2)nc1N", "activity change, less the hit threshold": "-17.9% (inactive)"}, {"smiles": "Cc1ccc(/C=C/C(=O)c2ccccc(=O)c2O)cc1C", "activity change, less the hit threshold": "28.9% (active)"}, {"smiles": "O=C(CN1C(=O)COc2ccccc21)NNC(=O)Nc1ccccc1F", "activity change, less the hit threshold": "-21.5% (inactive)"}, {"smiles": "CCOC(=O)C(=CNc1cc(C)nn1C(C)(C)C)C(=O)OCC", "activity change, less the hit threshold": "-8.9% (inactive)"}, {"smiles": "CCOC(=O)c1cc2c(nc1NC(=S)NCc1ccccc1)CCCC2", "activity change, less the hit threshold": "-13.9% (inactive)"}, {"smiles": "Cc1ccc2nc(-c3ccccn3)cc(C(=O)NC3CCN(C)CC3)c2c1", "activity change, less the hit threshold": "-23.8% (inactive)"}, {"smiles": "CCOc1ccc(NC(=O)CN(C)C(=O)c2c(-c3c(F)cccc3Cl)noc2C)cc1OCC", "activity change, less the hit threshold": "-16.8% (inactive)"}, {"smiles": "COC(=O)CC1C(=O)NCCN1C(=S)NC(=O)c1sc2ccccc2c1Cl", "note": "(stereo not given)", "activity change, less the hit threshold": "-11.2% (inactive)"}, {"smiles": "O=S(=O)(c1ccc(F)cc1)N1CCN(c2ccc(F)cc2)CC1", "activity change, less the hit threshold": "-13.8% (inactive)"}, {"smiles": "O=C1C(c2ccccc2)C(c2ccccc2)NC(c2ccccc2)C1c1ccccc1", "note": "(stereo not given)", "activity change, less the hit threshold": "-17.9% (inactive)"}, {"smiles": "CN1CCN(c2ccc(NC(=O)c3ccc(Br)o3)cc2)CC1", "activity change, less the hit threshold": "-6.3% (inactive)"}, {"smiles": "O=C(OCc1ccccc1)C1=NNC2C(=O)N(c3ccc(Br)cc3)C(=O)C12", "note": "(stereo not given)", "activity change, less the hit threshold": "-11.1% (inactive)"}, {"smiles": "COc1ccc(-c2c(C)c3ccc(OCC(C)=O)cc3oc2=O)cc1", "activity change, less the hit threshold": "-17.3% (inactive)"}, {"smiles": "Cc1cc(OCC(=O)Nc2cc(S(=O)(=O)N3CCOCC3)ccc2N2CCCC2)ccc1C(C)C", "activity change, less the hit threshold": "-14.1% (inactive)"}, {"smiles": "O=C(Nc1ccccc1)O/N=C/c1ccncc1", "activity change, less the hit threshold": "-19.6% (inactive)"}, {"smiles": "FC(F)(F)c1cnc2c(c1)[nH]c(=S)n2-c1ccc(Cl)cc1", "activity change, less the hit threshold": "-2.4% (inactive)"}, {"smiles": "CC(=O)c1c(N2CCN(Cc3ccccc3)CC2)[nH]c(-c2ccccc2)nc1=S", "activity change, less the hit threshold": "22.7% (active)"}, {"smiles": "Cc1csc(NC(=S)NC(=O)c2ccccc2)n1", "activity change, less the hit threshold": "7.2% (active)"}, {"smiles": "COc1cc(/C=C/C(=O)N[C@@H](Cc2c[nH]c3ccccc23)C(=O)O)ccc1O", "activity change, less the hit threshold": "-15.9% (inactive)"}, {"smiles": "O=C(O)c1ccc(N=NNc2cccc([N+](=O)[O-])c2)cc1", "activity change, less the hit threshold": "2.2% (active)"}, {"smiles": "Cn1c(/N=C/c2c(O)ccc3ccccc23)nc2ccccc21", "activity change, less the hit threshold": "-14.8% (inactive)"}, {"smiles": "Cc1c(Cl)c([N+](=O)[O-])nn1CC(=O)NCC(C)C", "activity change, less the hit threshold": "-16.4% (inactive)"}, {"smiles": "CC(C)(C)NC(=O)C(=O)NNC(=O)COc1ccc(Br)cc1", "activity change, less the hit threshold": "41.1% (active)"}, {"smiles": "C/C(CC(=O)Nc1ccccn1)=N\\NC(=O)C(=O)Nc1cccc(Cl)c1C", "activity change, less the hit threshold": "1.1% (active)"}, {"smiles": "Cc1cc(Br)c(NC(=O)COC(=O)C2CC2C)c(Br)c1", "note": "(stereo not given)", "activity change, less the hit threshold": "4.5% (active)"}, {"smiles": "CC(C(=O)N1CCN(c2ccc([N+](=O)[O-])cc2)CC1)N1C(=O)C2CC=CCC2C1=O", "note": "(stereo not given)", "activity change, less the hit threshold": "-20.1% (inactive)"}, {"smiles": "CCOC(=O)c1c(SCC(=O)Nc2nc(C)cs2)nc(=O)[nH]c1C", "activity change, less the hit threshold": "-17.9% (inactive)"}, {"smiles": "CCC(C)(C(=O)NC1CCCC1)N(C(=O)c1ccccn1)c1ccccc1", "note": "(stereo not given)", "activity change, less the hit threshold": "-13% (inactive)"}, {"smiles": "Cc1[nH]n(-c2ccc(Cl)cc2)c(=O)c1/C=N/c1nnc(-c2ccccc2)s1", "activity change, less the hit threshold": "170% (active)"}, {"smiles": "Nn1c(SCC(=O)Nc2ccccc2F)nnc1C1CCCCC1", "activity change, less the hit threshold": "-10.5% (inactive)"}, {"smiles": "Cc1cccc(/C=C2/S/C(=N/N=C3\\CC4CCC3(C)C4(C)C)NC2=O)c1", "note": "(stereo not given)", "activity change, less the hit threshold": "-10.5% (inactive)"}, {"smiles": "Cc1nn(Cc2ccccc2)c2c1C(c1cccnc1)C(C#N)=C(N)O2", "note": "(stereo not given)", "activity change, less the hit threshold": "-10.8% (inactive)"}, {"smiles": "Nc1nnc(SCC(=O)OCc2ccc(F)cc2)s1", "activity change, less the hit threshold": "-16.7% (inactive)"}, {"smiles": "CCOc1nc(-c2ccccc2)ccc1-c1noc(COC)n1", "activity change, less the hit threshold": "-13.5% (inactive)"}, {"smiles": "CCOC(=O)c1sc2ncnc(NCC(c3cccs3)N(C)C)c2c1C", "note": "(stereo not given)", "activity change, less the hit threshold": "39.2% (active)"}, {"smiles": "CNC(=O)NC(=O)C(C)N1CCN(C/C=C/c2ccccc2)CC1", "note": "(stereo not given)", "activity change, less the hit threshold": "-19.2% (inactive)"}, {"smiles": "CCc1ccc(NC(=S)Nc2cccc(OC)c2)cc1", "activity change, less the hit threshold": "-15.5% (inactive)"}, {"smiles": "Brc1ccc(Nc2nc(-c3cccnc3)cs2)cc1", "activity change, less the hit threshold": "-11.1% (inactive)"}, {"smiles": "CCOc1ccc(OCC(=O)OCC(=O)N2CCN(C(=O)c3ccco3)CC2)cc1", "activity change, less the hit threshold": "-10.5% (inactive)"}, {"smiles": "NC(=O)CSc1nc2ccccc2c(=O)n1CCc1ccccc1", "activity change, less the hit threshold": "-15.2% (inactive)"}, {"smiles": "O=C(NC(=S)Nc1ccccc1Cl)c1ccco1", "activity change, less the hit threshold": "10.4% (active)"}, {"smiles": "O=C(Nc1cccc(Br)c1)C1CCCC1", "activity change, less the hit threshold": "-12.2% (inactive)"}, {"smiles": "O=C(CNC(=S)NC(=O)c1ccc(Br)o1)c1ccccc1", "activity change, less the hit threshold": "-11.7% (inactive)"}, {"smiles": "COc1ccc(CCNC(=O)CC(NS(=O)(=O)c2ccc(NC(C)=O)cc2)C(C)C)cc1OC", "note": "(stereo not given)", "activity change, less the hit threshold": "-17.8% (inactive)"}, {"smiles": "O=S(=O)(c1ccc(F)c(F)c1)N1CCN(c2ncccn2)CC1", "activity change, less the hit threshold": "-26% (inactive)"}, {"smiles": "CN(C)c1ccc(NC(=O)CCCc2ccccc2)cc1", "activity change, less the hit threshold": "0.2% (active)"}, {"smiles": "CCc1ccc(NC(=O)C(=O)NNC(=O)c2ccc(OC)cc2)cc1", "activity change, less the hit threshold": "100% (active)"}, {"smiles": "CC(=O)NCCc1nc2cc(NC(=O)c3ccc(Cl)cc3)ccc2n1C", "activity change, less the hit threshold": "-14.1% (inactive)"}, {"smiles": "O=c1c(C(c2ccc(O)cc2)c2c(O)nc3n(c2=O)CCS3)c(O)nc2n1CCS2", "activity change, less the hit threshold": "-11.7% (inactive)"}, {"smiles": "CC(=O)N1CCc2cc(S(=O)(=O)N3c4ccccc4CC3C)ccc21", "note": "(stereo not given)", "activity change, less the hit threshold": "-13.9% (inactive)"}, {"smiles": "COCc1cc(C)nc(OCC(=O)N/N=C/c2ccc(-c3cc([N+](=O)[O-])ccc3Cl)o2)c1C#N", "activity change, less the hit threshold": "-8.1% (inactive)"}, {"smiles": "CC(C)C(=O)Nc1ccc2c(c1)Cc1cc(NC(=O)C(C)C)ccc1-2", "activity change, less the hit threshold": "-17.9% (inactive)"}, {"smiles": "Cc1cc(C)c(-c2c(O)c3c(n(C)c2=O)CC(C)(C)CC3=O)c(C)c1", "activity change, less the hit threshold": "-18.3% (inactive)"}, {"smiles": "Cc1ccc(C(=O)NNC(=S)NC(=O)c2ccccc2)cc1", "activity change, less the hit threshold": "-25.9% (inactive)"}, {"smiles": "Cc1ccc(OCc2ccoc2C(=O)O)cc1C", "activity change, less the hit threshold": "23.9% (active)"}, {"smiles": "COc1ccc(Cc2c(O)nc(SCC(C)C)[nH]c2=O)cc1", "activity change, less the hit threshold": "-20.7% (inactive)"}, {"smiles": "CC(C)(C)NC(=O)CN(C(=O)CS(=O)CC(=O)Nc1ccc(F)cc1)c1cccc(F)c1", "note": "(stereo not given)", "activity change, less the hit threshold": "-11.2% (inactive)"}, {"smiles": "Cc1cc(=S)[nH]c2c(C)cccc12", "activity change, less the hit threshold": "-3.9% (inactive)"}, {"smiles": "Cc1cc(C)c(C(=O)c2ccc(C(=O)N3CCCCC3)cc2)c(C)c1", "activity change, less the hit threshold": "9.9% (active)"}]}]}
